# Measurements from PMC12864922, “TDP-43 directly inhibits mRNA accumulation in neurites through modulation of mRNA stability”.
# In all, about 9,900 sequences were measured (“r (bound/input frequency ratio)”: median about 0.7, highest 2% from about 6.5 on). The sample as a whole holds a higher share of the highest values than the screen did.
# B1: ENSMUSG00000061578.929|Ksr2|22:26 (ssRNA)
# RNA: GGGAGUUCUACAGUCCGACGAUCGCUUCGAUAUCCGCAUGCUACAAGGGUGUUUAGAGUAGGCACACACGAAGUAUCAAUAAGGUUAUUGAGAUGAGGAUUUAGAAAGAUCCAUGUAUAAAAGGUCUAGAAGGAUGAAGAUCUAAAACAAGAAGACUGCAUGUUAACGCUCCUGCCACUGUUGCCCCUUCCUUUACCCUUGGCAGACAUUGCUAAUCAAUCUCAGCACAGUUUCCAACCACAGUCAUAGAACAUUUGCCACAAAGGCCCUGGAUGUGACUAUAUGUGCUGAGAAGGGAAGGUACUCUUGCGGUCGCACUAGUGUGGAAUUCUCGGGUGUCAAGG
# B2: ENSMUSG00000028439.103|Fam219a (ssRNA)
# RNA: GGGAGUUCUACAGUCCGACGAUCGCUUCGAUAUCCGCAUGCUAAUACCUAUUUGUGUUUUCCCCUCAUCUCCAGAUGGGAAGCCUGGCAGCGCUGUCCAAAGGGAUACUGUCUCUCCAUUAGAUAACUCCUUCCACUGUCUCCCUCCCCCGCUUUCUUACUUUCUGAGGGUUGGGAAGGUAAGAUGGGCCUUAGAGAGAAGCCAGGUUUGGGGAUGGUAUGACCUGUUCUCACCGGUCUCUAACCAGUGCAUCUGUCUCUCUGCCUCAUCCCCACACCGCCCUGCCACCCCCAGUCUUCUGUCCUCUUGCGGUCGCACUAGUGUGGAAUUCUCGGGUGUCAAGG
# B3: ENSMUSG00000028439.89|Fam219a|94:98 (ssRNA)
# RNA: GGGAGUUCUACAGUCCGACGAUCGCUUCGAUAUCCGCAUGCUAGGGUUUUGAGAAGAAAAGGAUCCAAGCAAUGGGGGCAGUUCUCACACCUCAGAGCCCCUCUCCCCAAACCCUGUGCCAGCCCAUAUACCUAUUACACAUUUCCCCUCAUCUCCAGAUGGGAAGCCUGGCAGCGCUGUCCAAAGGGAUACUGUCUCUCCAUUAGAUAACUCCUUCCACUGUCUCCCUCCCCCGCUUUCUUACUUUCUGAGGGUUGGGAAGGUAAGAUGGGCCUUAGAGAGAAGCCAGGUUUGGGGAUGGUACUCUUGCGGUCGCACUAGUGUGGAAUUCUCGGGUGUCAAGG
# B4: ENSMUSG00000029636.86|Wasf3 (ssRNA)
# RNA: GGGAGUUCUACAGUCCGACGAUCGCUUCGAUAUCCGCAUGCUAUUCCUGUUUCUUCCCUUUGCAAAUUGAAUUCCAGGUAGAUAUGGUUGUAGAGGGGAAAGUUUAACAAAUCAGAAUGAAAUGUUUGUCUGUUUGCACACUGGGCCUGGUGGCCUCCAAGGAAAUGUGUACGAUCGUUUGCUUUCUCUAUCUUGGCGCUUGCAACCGAGAGCGGCCAUUUUUAUGAGGGGAGCCCUGUGGGUACUCAUGUGGAAAGUGCCCACUGACUUUGGCAGAUGGAGUUCACUUUCAUGGCUAGCCCUCUCUUGCGGUCGCACUAGUGUGGAAUUCUCGGGUGUCAAGG
# B5: ENSMUSG00000061578.638|Ksr2 (ssRNA)
# RNA: GGGAGUUCUACAGUCCGACGAUCGCUUCGAUAUCCGCAUGCUAAGGAAUGGUGCUAGCUAGGGUGUGAGCCAAGCCCUUGAGGCUACUGUGAGUUAUGAGAUGUGUCCAACCCUCAGCCCACAGACUGCAUAUGCCCCAGGACAGCUGUGAAGGUGACCCAAUACAAAAUCGUAAACUAACUUAAAACCAUUAAGGGUUUUUGUUUUGUUGUUGUUUGCUGGCUUUUUGUUUUUUGGGUUGGUUUUCUUUUUCUUUCUUUCUUUUUUUUUUUUUUUUCCAACUCAAGUGUGAACUUUGUUGAUCUCUUGCGGUCGCACUAGUGUGGAAUUCUCGGGUGUCAAGG
# B6: ENSMUSG00000028439.326|Fam219a (ssRNA)
# RNA: GGGAGUUCUACAGUCCGACGAUCGCUUCGAUAUCCGCAUGCUAAGAUCCUAAUUAGAUAAGAAAAUGCCAAGGGAGGCAAGCCAGAGAAAGCAUCUGCAGGGGCCACAGGCCCAUGGUGGCCCCAUCUGAGCCCCCUCUCCCACCCCAGUUCGCAUCCCCACCACUCAUCAUCUGGGCCCCAACGCUAGAACUCCCCCCACCGCAUCCCCACUGGGCUCUUUGACUCACCCUUCUAGAACAUGGGUGCCUCCUCUCUUUAGACUGCUGCCUUUGCCUCUGACUUCCUGUGGGAUUGAGAGCCACUCUUGCGGUCGCACUAGUGUGGAAUUCUCGGGUGUCAAGG
# B7: ENSMUSG00000061578.1149|Ksr2 (ssRNA)
# RNA: GGGAGUUCUACAGUCCGACGAUCGCUUCGAUAUCCGCAUGCUAAAUGGCCCAGAAUUAUAGAGGACAGAGGAGAAGGUGGGCAUUGCAAGAUGCUGGAGCUUGGAAAGCAUGGUGGAAUUUGAUACACAUGAUCACCAAGCACCACCCGGGGAAGAAACUGGGUCACUGAGUCACUGGGUCACUCUGUUCCCUGAAGGCCCACCAACCACAUCCGCAUCCUACCUAGGGUGGAACUUUGACUGUCCUCGGGUGUCUCUGCUGUAUAUAGGCCAGUCACAAGCCCUUCUAAAAGCCUGCUCUUGCUCUUGCGGUCGCACUAGUGUGGAAUUCUCGGGUGUCAAGG
# B8: ENSMUSG00000043670.242|Diras1|75:79;185:197;208:214;239:247 (ssRNA)
# RNA: GGGAGUUCUACAGUCCGACGAUCGCUUCGAUAUCCGCAUGCUACACCAGGUCUGUUCCAGGCUGUGGCAAGCUGGCUCCUGGCUCAGAAGUGACAAAGCUGCAGUACAGAGGCCUCACACACAGGUCAUCACCUCACAGUGGCUACAGACCAGGCUGUGGCCUGAGUGAGCUGGAACCUCUGGGGUGGGGACGAGAAAGAGAGAGGGAGAGAGAGGGGGGAGAGUGACACACACACACACAAGGGGGAGACACACACGGGGAAGAGUGAGAGAGAUAGAGUCAUACACACAGAGGGAGGGAGACUCUUGCGGUCGCACUAGUGUGGAAUUCUCGGGUGUCAAGG
# Molecular target: TDP-43 (Homo sapiens, UniProt Q13148 1-414)
# Test: RNA Bind-n-Seq with designed 260-mer pool; 25 mM Tris-HCl, 150 mM KCl, 3 mM MgCl2, BSA (printed 500 mg/mL), 20 units/mL SUPERase IN; pH not stated; 500 nM RNA pool, 1 h, 4 C; TDP-43 5, 50, 500 nM; high values mean tight binding
# Settings: protein: recombinant; tags: SBP (GST cleaved off with PreScission; pGEX-GST-SBP)
# In short: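 An in vitro-transcribed pool of 260-nt 3′ UTR oligos (500 nM) was incubated for 1 h at 4 °C with recombinant SBP-tagged TDP-43 at 5, 50 or 500 nM held on streptavidin beads. The buffer contained 25 mM Tris-HCl, 150 mM KCl, 3 mM MgCl2, BSA and SUPERase IN. Biotin-eluted bound RNA was sequenced, and binding, R, is each oligo's normalized read abundance in the bound sample over that in input.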
# Sequence of TDP-43 (Q13148 whole entry): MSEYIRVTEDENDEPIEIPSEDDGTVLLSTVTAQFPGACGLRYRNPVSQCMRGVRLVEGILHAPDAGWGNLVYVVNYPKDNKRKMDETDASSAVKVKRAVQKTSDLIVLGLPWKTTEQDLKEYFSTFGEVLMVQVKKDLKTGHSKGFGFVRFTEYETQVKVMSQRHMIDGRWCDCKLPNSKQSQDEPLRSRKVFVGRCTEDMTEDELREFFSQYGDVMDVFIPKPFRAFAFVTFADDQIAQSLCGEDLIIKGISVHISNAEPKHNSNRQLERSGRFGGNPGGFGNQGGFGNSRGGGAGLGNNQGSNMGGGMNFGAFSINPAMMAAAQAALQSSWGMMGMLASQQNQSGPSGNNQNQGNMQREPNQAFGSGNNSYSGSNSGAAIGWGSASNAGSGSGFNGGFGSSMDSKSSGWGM
row,Binder,binding signal
1,B1,1.18 R (bound/input frequency ratio)
2,B2,0.421 R (bound/input frequency ratio)
3,B3,0.538 R (bound/input frequency ratio)
4,B4,3.02 R (bound/input frequency ratio)
5,B5,0.297 R (bound/input frequency ratio)
6,B6,1.54 R (bound/input frequency ratio)
7,B7,0.863 R (bound/input frequency ratio)
8,B8,12.1 R (bound/input frequency ratio)
